# Experimental data from PubChem BioAssay AID847 (SRMLSC, 2007).
# Hit rate of the full screen: of about 41,000 compounds, about 190 (0.46%) were called active. Shown is part of a subset that was picked to be rich in actives. Values without a mark were called inactive.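 Rule for the calls: active = viability at or below the median of all test compounds minus 3 SD, in both replicates if run twice (cut at about 45% in these data); inconclusive = duplicate replicates that disagree with each other; inactive = viability above that cutoff in every replicate.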
# Assay: SK-BR-3 proliferation inhibitors, primary screen, cell-based, human, 24 h (AID 847);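 note: 100% = median untreated cell wells and 0% = median positive control drug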
# Conditions: SK-BR-3 viability, CellTiter-Glo ATP luminescence, at 10 µM, stronger effect = lower value
row,SMILES,viability [%]
1,CCOC(=O)CNC(=O)CSc1nnc(-c2cccc(OC)c2)n1CC,104
2,CC(C)NS(=O)(=O)c1ccc(OCC(=O)Nc2ccc3c(c2)OCCO3)cc1,86.3
3,COC(=O)c1cn(CC(=O)NCc2cccs2)c2ccccc12,108
4,Cn1c(SCC(=O)Nc2cccc(NC(=O)c3cccs3)c2)nnc1-c1ccncc1,91.4
5,Cc1cc(C(F)(F)F)c(C#N)c(SCC(=O)NC2CC2)n1,109
6,O=C(Nc1ccc2c(c1)nc1n2CCCCC1)c1cc(S(=O)(=O)N2CCOCC2)ccc1Cl,69
7,C=CCSC1=C(C#N)C(c2cc(Br)c(O)c(OC)c2)CC(=O)N1 (stereo not drawn),86.3
8,Cc1ccc(C)c(NC(=O)C2CCCN2C(=O)OC(C)(C)C)c1 (stereo not drawn),102
9,Cc1cnc(NC(=O)CSc2nnc(-c3ccc(Cl)cc3Cl)n2N)s1,88.8
10,CCOC(=O)c1ccc(N2C(=O)CC(N3CC(C)OC(C)C3)C2=O)cc1 (stereo not drawn),82.9
11,CCOc1ccc2nc(NCCNS(=O)(=O)c3ccccc3)c(C#N)cc2c1,73.4
12,CCCN1C(=O)C(NC(C)=O)c2cc(OC)ccc21 (stereo not drawn),88.1
13,O=C(CSc1nnc(Cc2ccccc2)n1-c1ccccc1)N1CCOCC1,87.4
14,c1ccc(-n2ncc3c(N4CCCC4)ncnc32)cc1,86.5
15,CS(=O)(=O)N1CCN(C(=O)c2cc3ccccc3oc2=O)CC1,82.4
16,Cn1nnnc1SCC(=O)N1CCN(Cc2ccccc2)CC1,103
17,COc1cccc(-c2nc(S(=O)(=O)c3ccccc3)c(N3CCOCC3)o2)c1,83.1
18,Cc1nc(N2CCCC2C(=O)O)c2oc3ccccc3c2n1 (stereo not drawn),101
19,Cc1cc(C)c(NC(=O)CS(=O)CC(=O)Nc2cccnc2)c(C)c1 (stereo not drawn),79.8
20,Cc1ccc(C(C)C)c(OCc2nnc(SCC(=O)Nc3nccs3)n2C)c1,92.6
21,CCc1ccc(-c2nnn(Cc3nn[nH]n3)n2)cc1,112

row,SMILES,viability [%]
1,CSc1nsc(SC)c1NC(=O)OC1CCCCC1,106
2,CCOc1ccccc1N(CC(=O)Nc1ccccc1C(=O)OC)S(C)(=O)=O,114
3,Cc1sc2c(c1C)c(=O)n(-c1ccccc1)c1nncn21,90.1
4,Cc1ccc(N(CC(O)CN2CCCC2)S(=O)(=O)c2ccccc2)cc1 (stereo not drawn),84.9
5,c1nc(COc2nsnc2N2CCOCC2)cs1,90.4
6,c1cnc(NC2C3CC4CC(C3)CC2C4)nc1 (stereo not drawn),98.3
7,O=C(c1ccco1)N(Cc1nc2ccccc2c(=O)[nH]1)C1CCCC1,87.8
8,CCCc1[nH]nc2c1C(C1CC=CCC1)C(C#N)=C(N)O2 (stereo not drawn),96.8
9,CCc1ccccc1NC(=O)CSc1nnc([C@@H](NC(=O)OC(C)(C)C)C(C)CC)o1 (stereo partly drawn),89.6
10,COc1ccc2[nH]c3ccc(OC)cc3c2c1,89.2
11,CCCCn1c(SCC(=O)N2CCC(C(=O)OCC)CC2)nc2cc(S(N)(=O)=O)ccc21,89.6
12,O=C(Cc1cccs1)N1CCCC(c2nc(-c3ccc(S(=O)(=O)N4CCCC4)cc3)no2)C1 (stereo not drawn),72.5
13,O=C(Nc1nn(Cc2ccccc2F)cc1Br)c1cccs1,98.6
14,COCCCNC(=O)c1c(F)c(F)c(F)c(F)c1F,79.3
15,O=C1CCCc2c1[nH]c1ccc(Br)cc21,94.5
16,CC(=O)CSc1nnc(CSc2ncccn2)n1C1CCCCC1,77.2
17,Cc1cc(=O)[nH]c(SCC(N)=O)c1C#N,121
18,O=C(Nc1nc2cc3c(cc2s1)OCCO3)c1cccc(S(=O)(=O)N2CCOCC2)c1,79.5
19,CCOc1cccc(-c2nn3c(-c4ccccn4)nnc3s2)c1,116
20,COc1cc(-c2nc(S(=O)(=O)c3ccc(Cl)cc3)c(N(C)C)o2)cc(OC)c1OC,75.4
21,COc1ccc(C(=O)N2CCC(C(=O)Nc3cccc(C)c3)CC2)cc1OC,106

row,SMILES,viability [%]
1,COC(=O)C1(S(=O)(=O)C2(C(=O)OC)CCCC2)CCCC1,105
2,N=c1c2c3c(sc2ncn1N)CCCCC3,86
3,CC(C)OC(=O)c1sc2nc3c(cc2c1N)C(=O)CCC3,70.8
4,COC(=O)[C@H](CCSC)NC(=O)Nc1ccc(OC)cc1,86.4
5,CCCOc1ccc(CN(CCO)CCO)cc1C(=O)OC,94.7
6,CCOC(=O)c1c(C)n(C)c2ccc(OC)c(NC(=O)CN3CCC4(CC3)OCCO4)c12,88.1
7,Cc1nc2nc(COc3ccccc3)[nH]n2c(=O)c1Cc1ccccc1,85.2
8,C=CCNC(=O)c1ccc(C)c(Br)c1,74.5
9,O=S(=O)(NCCNS(=O)(=O)c1ccccc1)c1ccccc1,87.2
10,CC(=O)Nc1cccc2c1[n+]([O-])c(C)c(C)[n+]2[O-],115
11,COc1ccc(Br)cc1/C=N/n1c(C)nnc1C,96.9
12,O=C1CCC(=O)N1CCOP1(=O)COc2ccccc2OC1,98.7
13,CCCC(C)n1[nH]c(=O)c2c(C)cc(C)nc21 (stereo not drawn),87
14,C#CCN1CC(C)/C(=N/O)CC1C (stereo not drawn),108
15,COc1ccc(N2CCN(CCNC(=O)c3nnc(Cc4c(F)cccc4Cl)o3)CC2)cc1,75
16,Cc1cccc(OCc2nnc(SCC(=O)N3CCN(C(=O)c4ccco4)CC3)n2C)c1C,112
17,Cc1cccc(N2CC(C)Cn3c2nc2c3c(=O)n(CC(=O)OCc3ccccc3)c(=O)n2C)c1 (stereo not drawn),72.3
18,Cc1ccc(C(=O)CS(C)(=O)=O)cc1,90.6
19,CC(=O)Oc1cccc(N2C(=O)C3CC=C(Cl)CC3C2=O)c1 (stereo not drawn),73.3
20,CN(C)c1ccc(CNC23CN4CN(CN(C4)C2)C3)cc1,99
21,Cc1cc(C)cc(NC(=O)N2CCC(NC(=O)c3ccc(F)cc3)CC2)c1,103
